This is an account of results in PubChem BioAssay AID2685 (National Center for Advancing Translational Sciences (NCATS), 2010).

About 2,100 (0.66%) of roughly 320,000 compounds were called active. Another 53% or so got no clear call; they are omitted. This is one part of a sample in which actives are shown more often than they occur. The call rests on the fitted dose curve; in most records, active means well fitted inhibition curve with a large enough effect in the signal ratio, with a control signal flat (not every such curve was filed as active); inconclusive means small, poorly fitted or top-dose-only effect, or effect the other way, or a change in a side signal; inactive means flat fitted curve, though single readings scatter; the % refers to the signal ratio.
Potency means the concentration at half of the fitted maximal effect.

This test can be described thus: qHTS Assay for Lipid Storage Modulators in Drosophila S3 Cells.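 On cell number change: cells counted by Cell Tracker Red CMTPX staining in the red channel.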 On lipid storage change, negative = inhibition: on the % scale 0 is the no-effect control and ±100 the full control effect. The conditions noted are these: BODIPY lipid droplet fluorescence, 18-24 h, cells fed with added oleic acid; cell number change: measured here: cell count max response; series mostly up to 46.1 µM; lipid storage change, negative = inhibition: at the top concentration. The essentials:
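Drosophila S3 cells loaded with oleic acid (400 uM, as added) and compounds at several concentrations; lipid droplets imaged by 488-nm laser-scanning cytometry, 500–530 nm intensity and object ratio to cell channel. Percent activity normalized to 20 uM Triacsin C.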
In general terms: In qHTS, concentration-response curves come from the screen itself.
Regarding `Cc1nc(-c2ccc(S(=O)(=O)N3CCOCC3)cc2)cs1`, the “lipid storage change, negative = inhibition” value is 4.04% (inactive).

`Oc1[nH]c2ccccc2c1N=Nc1ncnc2c1oc1ccccc12`: the “lipid storage change, negative = inhibition” value was -11.9% (inactive) and the cell number change is 8.73%.

In the case of `COc1ccc(C2=NS(=O)(=O)N(C)C(C(=O)Nc3ccc(C(C)=O)cc3)=C2)cc1OC`, the “lipid storage change, negative = inhibition” value was 0.308% (inactive) and the cell number change is 3.67%. In the same order, the values of `CCOc1ccc(CCNC(=O)c2cc(C)on2)cc1OCC` are 14.1% (inactive) and 4.47%.

As for `Cc1c(N)cc(N)cc1C(=O)O`, the “lipid storage change, negative = inhibition” value is -21.6% (inactive). Regarding `Cc1nnc(SCC(=O)NNC(=O)c2ccccc2)n1-c1ccccc1`, the compound was classed as inactive. On to `CCOc1ccc(NS(=O)(=O)c2c(C)nc3sccn3c2=O)cc1`, for which the “lipid storage change, negative = inhibition” value is -7.04% (inactive) and the cell number change was determined as -0.288%. In the same order, the values of `COc1ccc(C(=O)OC(C(=O)c2ccccc2)c2ccccc2)cc1` (stereo not drawn) are -14.1% (inactive) and -12.3%. Turning to `CCOc1ccc(C(=O)NC(C(=O)NCC(c2cccs2)N(C)C)C(C)C)cc1` (stereo not drawn), the “lipid storage change, negative = inhibition” value was 16.5% (inactive) and the cell number change was found to be -5.63%. On to `Cc1ccc(C)c(NC(=O)CSc2nc(C)cc(C)c2C#N)c1`, for which the “lipid storage change, negative = inhibition” value is 11.2% (inactive) and the cell number change was found to be -1.26%. Regarding `CCC(C)C(NC(=O)OCc1ccccc1)C(=O)NC(Cc1ccc(O)cc1)C(=O)OC` (stereo not drawn), the “lipid storage change, negative = inhibition” value was 4.97% (inactive) and the cell number change was 15.2%. For `O=C(NCC(=O)N(Cc1cccs1)C(C(=O)NC1CCCC1)c1ccncc1)c1ccco1` (stereo not drawn), the outcome was inactive. For the compound `CC(=O)NC(Cc1cccc(C)c1)C(=O)NC1CCN(C(=O)NCc2ccccc2)CC1` (stereo not drawn), the “lipid storage change, negative = inhibition” value was -8.97% (inactive) and the cell number change was 5.24%.

Consider `CCOc1ccc2c(c1)C(C)=CC(C)(C)N2S(=O)(=O)c1ccc(C)cc1`, for which the “lipid storage change, negative = inhibition” value was 0.5% (inactive) and the cell number change is -19.8%. For the compound `Cn1c(/C=C/c2ccc(Br)cc2)c([N+](=O)[O-])c(=O)n(C)c1=O`, the Potency was 2.91 µM (active) and the cell number change came out at -1.8%. As to `O=c1c([N+](=O)[O-])c(N2CCOCC2)c2ccccc2n1-c1ccccc1`, the “lipid storage change, negative = inhibition” value was 14.5% (inactive) and the cell number change turned out to be 8.53%. As for `COC(=O)c1sccc1NC(=O)CC1C(=O)NCCN1C(=O)c1c(F)cccc1Cl` (stereo not drawn), the result was inactive and the cell number change was 12.2%. In the same order, the values of `COc1ccc(OC)c(NC(=O)CC2SC(=Nc3ccc(F)cc3)N(CCC3=CCCCC3)C2=O)c1` (stereo not drawn) are “inactive” and 1.52%. For `Cc1sc2ncnc(N=Nc3c(O)[nH]c4ccccc34)c2c1C`, the Potency is 20.6 µM (active) and the cell number change is -22%. Taken in the same sequence, the figures for `O=S(=O)(Nc1ccc(F)cc1)c1ccc(NS(=O)(=O)c2cccs2)cc1` were 3.66 µM (active) and 5.22%.

With `CCCCC(=O)NC(c1ccc(C(C)C)cc1)c1ccc2cccnc2c1O` (stereo not drawn), the Potency was 18.4 µM (active) and the cell number change amounted to -28.4%. In the case of `CC1CCCCC1NC(=O)CSc1nc2ccccc2[nH]1` (stereo not drawn), the “lipid storage change, negative = inhibition” value is 5.65% (inactive) and the cell number change is 3.6%. Consider `CC1Cc2ccccc2N1C(=O)c1cc2cccnc2n(C)c1=O` (stereo not drawn), for which the “lipid storage change, negative = inhibition” value was 4.14% (inactive) and the cell number change was 1.02%. As for `COc1ccc(/C(O)=C2/C(=O)C(=O)N(CCN(C)C)C2c2ccccc2)cc1Cl` (stereo not drawn), the “lipid storage change, negative = inhibition” value is 4.66% (inactive) and the cell number change was -4.09%. For the compound `O=C(Nc1ccccc1C(=O)NC1CC1)c1ccccc1`, the “lipid storage change, negative = inhibition” value was 3.91% (inactive) and the cell number change worked out at 10.8%. In the same order, the values of `O=C(Nc1cccc(-n2cnnn2)c1)c1ccco1` are 9.61% (inactive) and -16.6%. `COc1ccc(S(=O)(=O)N(C)CC(=O)N2CCCCCC2)cc1`: the “lipid storage change, negative = inhibition” value is 9.93% (inactive) and the cell number change came out at 7.92%.

As to `O=C(CSc1ccc(-c2ccccn2)nn1)N1CCCC1`, the compound was called inactive and the cell number change is 4.79%. Take `CC1Cc2ccccc2N1C(=O)CNCCCN(C)C` (stereo not drawn): the Potency was 20.6 µM (active) and the cell number change was determined as -0.87%.

Take `CN1CCN(C(=O)/C(=C\c2ccccc2)c2ccccc2)CC1`: the Potency is 18.4 µM (active) and the cell number change is -17.9%.

`Cc1cc(/C=C2\SC(=S)N(Cc3ccco3)C2=O)c(C)n1-c1ccccc1`: the “lipid storage change, negative = inhibition” value is 24.5% (inactive) and the cell number change was -3.86%. In the case of `CCOc1ccc(N2C(=O)c3cccnc3C2=O)cc1`, the “lipid storage change, negative = inhibition” value is 12.3% (inactive) and the cell number change stood at -11.4%. On to `Cc1ccccc1NC(=O)CN(C)S(=O)(=O)c1ccc2c(c1)n(C)c(=O)c(=O)n2C`, for which the Potency is 18.4 µM (active) and the cell number change is 13.4%. Regarding `Clc1ccc(OCCCc2nc(-c3cccnc3)no2)c(Cl)c1`, the Potency is 14.6 µM (active) and the cell number change was -29.5%. On to `CCOC(=O)C1=C(C)OC(N)=C(C#N)C1c1ccccc1` (stereo not drawn), for which the cell number change is 2.6% and the lipid storage change, negative = inhibition was 8.87% [at 9.22 µM] (inactive). Regarding `Cc1c(C(=O)NCc2ccc3c(c2)OCO3)oc2ccc(S(=O)(=O)N3CCCC3)cc12`, the compound was classed as inactive and the cell number change came out at -21.4%.

As to `COc1ccccc1NS(=O)(=O)c1cccc(C(=O)NCC2(N(C)C)CCCCC2)c1`, the “lipid storage change, negative = inhibition” value is 27.8% (inactive) and the cell number change is 16.3%. `Cn1c2c(c(=O)n(C)c1=O)C(NC(=O)c1cccs1)(C(F)(F)F)C(=O)N2` (stereo not drawn): the “lipid storage change, negative = inhibition” value was -10.5% (inactive) and the cell number change stood at -6.48%.

For `CCCN1CCC(NC(=S)Nc2ccc(S(N)(=O)=O)cc2)CC1`, the compound was classed as inactive and the cell number change amounted to -2.79%.

Take `O=C(C1=C(O)C(=O)N(CC2CCCO2)C1c1cccc(O)c1)c1ccco1` (stereo not drawn): the “lipid storage change, negative = inhibition” value was -14% (inactive) and the cell number change was -19.7%. Take `COCC(=O)N1CCC(Oc2ccc(C(=O)NCc3cnc(C)cn3)cc2)CC1`: the “lipid storage change, negative = inhibition” value is 0.0981% (inactive) and the cell number change stood at 0.0828%. Taken in the same sequence, the figures for `CCc1nc2scc(-c3cccs3)c2c(=O)o1` were 6.47% (inactive) and 9.87%.

Turning to `O=C(CSc1ncccn1)Nn1cnnc1`, the Potency is 7.31 µM (active) and the cell number change was -0.567%. As to `CCS(=O)(=O)N1CCN(S(=O)(=O)c2ccc(S(=O)(=O)NC3CC3)cc2)CC1`, the Potency is 6.51 µM (active) and the cell number change is 8.57%. As for `O=C(CCN1C(=O)/C(=C\c2ccco2)SC1=S)Nc1ccc(C(=O)O)c(O)c1`, the compound was classed as inactive and the cell number change is 1.15%. `COc1cc(CNCCSc2nnnn2C)cc(Br)c1OCc1ccccc1`: the “lipid storage change, negative = inhibition” value was 7.07% (inactive) and the cell number change came out at -4.04%.
